# Pf growth 96h: P. falciparum growth inhibition at 96 hours; P. falciparum luciferase reporter growth, 96 h; Potency, µM (highest dose often 28.7 µM), for the others: at the top dose activity change, negative = inhibition, hits mostly inhibitors; hit rate 6.9% among 320,000; further: potency means the concentration at half of the fitted maximal effect; on the % scale 0 is the no-effect control and ±100 the full control effect
#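 Luminescence readout: decreased luciferase signal marks inhibited growth of reporter-expressing P. falciparum in infected red cells (2% hematocrit, 0.05% parasitemia final), exposed to compound two generations (96 h, 37 C, 5% CO2).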
# Shiga toxin inh: inhibitors of Shiga toxin in Vero cells; Vero cells, Shiga toxin protein synthesis inhibition reporter; hit rate 9.2% among 290,000; inhibition, % at 38.7 µM; AID 2315; in the data active means inhibition mostly above about 28%, no sharp cut-off; inactive means mostly below about 43%; further: 0% is about no effect
# NS1 inh: influenza NS1 inhibition; Potency, µM (top dose mostly 46.1 µM), for inactives: at the highest dose activity, positive = more growth; hit rate 0.4% among 270,000; calls by dose curve; further: potency means the concentration at half of the fitted maximal effect; actives are rising curves; nearly all actives have a fitted effect of over 50% in size
#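 A cell-based growth assay was used: compounds that relieve NS1-induced slow growth of budding yeast raise OD600. Assay medium was yeast nitrogen base with ammonium sulphate and -URA supplement, pH 6.0, with 2% galactose.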
# Pf growth 48h: P. falciparum growth inhibition at 48 hours (one generation). AID 504832. P. falciparum luciferase growth in erythrocytes, 48 h. hit rate 5.9% among 310,000. Potency, µM (titrated, usually from 28.7 µM), inactives show at the top dose activity change, negative = inhibition, hits mostly inhibitors; further: potency means the concentration at half of the fitted maximal effect; on the % scale 0 is the no-effect control and ±100 the full control effect
#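 A one-generation exposure of luciferase-tagged malaria parasites in RPMI 1640/Albumax erythrocyte culture, 37 C and 5% CO2. Inhibition is inferred from decreased luminescence after adding detection reagent.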
# FBPA Giardia inh: inhibitors of Giardia lamblia fructose-1,6-bisphosphate aldolase; hit rate 0.71% among 290,000; purified Giardia FBPA; Potency, µM (titrated, usually from 59.6 µM), for the others: at the highest dose activity, negative = inhibition, actives largely listed as inhibitors; further: potency means the concentration at half of the fitted maximal effect; on the % scale 0 is the no-effect control and ±100 the full control effect; nearly all actives have a fitted effect of over 55% in size
# Target sequence (A8B2U2 whole entry, looked up): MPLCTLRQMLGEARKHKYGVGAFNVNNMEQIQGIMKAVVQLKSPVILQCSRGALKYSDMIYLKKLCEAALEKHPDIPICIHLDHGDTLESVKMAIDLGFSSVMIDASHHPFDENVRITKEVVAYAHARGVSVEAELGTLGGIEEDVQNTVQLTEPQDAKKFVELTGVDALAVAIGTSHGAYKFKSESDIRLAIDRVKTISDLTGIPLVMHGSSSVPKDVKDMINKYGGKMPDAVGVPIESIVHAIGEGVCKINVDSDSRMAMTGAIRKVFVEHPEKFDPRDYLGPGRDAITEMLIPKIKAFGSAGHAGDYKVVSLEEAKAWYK
#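 40 nM FBPA preincubated 10 min at RT with compound (up to 57.5 uM final), then substrate plus GAPDH/TPI/NAD/arsenate coupling and diaphorase/resazurin added. Fluorescence read after 20 min at RT, 525/598 nm.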
# CHX counter: counter-screen for Shiga toxin inhibitors: cycloheximide protein synthesis inhibition; cell reporter, cycloheximide protein synthesis inhibition counterscreen; max response, %; hit rate 12% among 300,000; in the data active means max response mostly above about 13%, no sharp cut-off; inactive means mostly below about 14%; further: read at 38.3 µM for the half of the compounds with a filed dose; 0% is about no effect
# * hit, by the source's call; i = inactive; ? = inconclusive; nt = no result shown; [ ] = remark or other dose. Shown are actives, neighbours in structure and some others; about 21% of the full set was active somewhere. Unless noted, the call rests on the fitted dose curve; in most records, active means well fitted curve in the direction sought with a large enough effect; inconclusive means small, poorly fitted or top-dose-only effect, or another doubt; inactive means no such curve, though single readings can be large; an effect the other way counts as inactive or inconclusive.
SMILES,Pf growth 96h,Shiga toxin inh,NS1 inh,Pf growth 48h,FBPA Giardia inh,CHX counter
COC(=O)Cn1ncc2c(C)n(Cc3ccccc3)c(C)c2c1=O,39.5%,74.2*,-28.7%,70.4%,-18.5%,38.6*
C=C(C)CN(CC)Cc1c(C(=O)N(C)CCCC)nc2ccccn12,9.28µM*,8.7,0.7%,-9.2%,-0.2%,0.7
Cc1ccsc1/C=N/NC(=O)CO,13.8%,-4.4,8.4%,3.5%,-0.6%,-3.8
O=C(OC1CCCCC1)c1ccc(NC(=O)C2CCCCC2)cc1,11.7µM*,13.1,-6.7%,nt,-0.4%,9.6
CCCCNC(=O)CCC(=O)Nc1ccc2nc(N3CCN(C)CC3)cc(C)c2c1,3.5%,5.4,nt,-5.9%,-6.6%,7.0
COc1ccc(Cl)cc1C(=O)NNC(=O)c1ccncc1,?,nt,-5.7%,22.5%,-26.3%,1.9
O=C(/C=C/NNC(=O)c1ccccc1)c1ccccc1,5.2%,19.7,-30.5%,nt,?,27.5*
O=C1c2ccccc2C(=O)c2[nH]cnc21,?,-15.0,1.9%,?,?,-3.7
Cc1ccnc(N2C(=O)c3cccc4c([N+](=O)[O-])ccc(c34)C2=O)c1,-13.1%,-6.2,-34.6%,0.2%,-22.4%,-0.9
O=C(c1ccncc1)N1CCC2(CC1)CCN(c1ccccn1)CC2,nt,nt,nt,nt,-2.1%,nt
CCCCC(Sc1nc(C)c(Cc2ccccc2)c(=O)[nH]1)C(=O)O (stereo unspecified),?,15.3,?,?,6.1%,3.4
CCc1ccc(-c2csc3ncn(CC(=O)NCc4ccco4)c(=O)c23)cc1,-12.7%,30.1*,?,?,0.0%,14.9*
Cc1cc(C)n(-c2ccc(C(=O)O)cc2)n1,1.85µM*,-4.8,-3.2%,22.3%,5.7%,-2.1
Cc1cc(-c2ccccc2)cc(-c2ccccc2)[n+]1C,0.928µM*,-11.8,nt,10.4µM*,1.9%,-0.9
Cc1ccc(-n2ccnc(SCC(=O)NC3CCCCC3)c2=O)cc1F,9.5%,nt,nt,4.3%,nt,nt
Oc1ccc(N=Cc2ccc(O)c(O)c2)cc1,5.6%,28.9,3.9%,?,1.58µM*,10.6
CCCn1c(CCC(=O)Nc2ccccc2Cc2ccccc2)nc2cc(S(=O)(=O)N3CCOCC3)ccc21,2.33µM*,-13.4,5.7%,nt,-0.1%,-2.2
Cc1ccc2nc(-c3ccc(NC(=O)CN4CCN(c5ccccn5)CC4)cc3)sc2c1,90.4%,90.2*,0.8%,81.0%,-2.0%,28.6*
CN(C)c1ncc2ncc(=O)n(Cc3ccc(F)cc3)c2n1,nt,nt,nt,nt,0.1%,nt
COc1ccc2nc(/C=N/NC(=O)CCNC(=O)OC(C)(C)C)ccc2c1,-3.9%,62.1*,-9.4%,?,-14.6%,35.3*
C[C@@](Br)(C(=O)O)[C@H](Br)C(=O)O,nt,nt,-1.4%,nt,nt,nt
COc1ccc2cc([C@H](C)C(=O)N(C)Cc3ccccc3N3CCCC3)ccc2c1,3.7µM*,3.6,-28.4%,?,-8.2%,-1.5
C=CCc1ccc(OCC(O)COCC)c(OC)c1 (stereo unspecified),86.7%,127.5*,4.3%,161.3%,3.2%,35.6*
CCOc1ccc(S(=O)(=O)NCCC(=O)NCc2cccnc2)cc1,3.0%,nt,nt,3.4%,nt,nt
CC(=O)OC[C@]12C[C@H](OC(=O)CC(C)C)C(C)=C[C@H]1O[C@H]1[C@H](O)[C@@H](OC(C)=O)[C@@]2(C)[C@]12CO2,nt,nt,nt,nt,2.5%,nt
CC(C)[C@@]1(NC(=O)[C@@H]2C[C@@H]3c4cccc5[nH]cc(c45)C[C@H]3N(C)C2)O[C@@]2(O)[C@@H]3CCCN3C(=O)[C@H](Cc3ccccc3)N2C1=O,1.85µM*,-3.4,-0.7%,1.85µM*,-9.2%,-1.8
Cc1cc(Cl)ccc1C(=O)C1CCCN(C(=O)c2n[nH]c3c2CCCC3)C1 (stereo unspecified),?,17.8,5.6%,8.7%,-0.8%,2.6
N/C(=N\OC(=O)COc1ccc(Cl)cc1Cl)c1ccncc1,0.1%,84.9*,-52.4%,-2.6%,-2.1%,43.3*
CCOC(=O)C1Oc2ccccc2C(c2ccc(OC)cc2)=C1C(=O)OC (stereo unspecified),nt,i,nt,nt,-3.5%[89.2 µM],2.1
